Source: PubChem BioAssay
Inconclusive results are not listed. Calls of active or inactive are those of the source. Unless noted, the rule behind the calls is not given here.

Tests used:
[1] = stimulators of insulin release from INS-1E, primary screen, cell-based, 5 mM glucose, NPC library (AID 1117329;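 active = compound raises insulin release from rat beta cells at 5 mM glucose, no numeric limit stated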); settings: rat INS-1E insulin secretion, at 10 µM, stronger effect = higher value
[2] = growth inhibition of GSK3B-pretreated HCT116 cells – cell-based, CellTiter-Glo, 0.2 to 20 µM (AID 1117336;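 active = compounds lowering colon cancer cell viability after pretreatment blocking the GSK3B kinase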); settings: HCT116 viability after GSK3B inhibitor, at 20 µM, stronger effect = higher value
[3] = inhibition of endothelial tube formation, primary screen, imaging, VEGF stimulated, CD31 staining, tube area, NPC library (AID 1117340;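 active = compound that reduces growth-factor-driven endothelial tube area in a mixed cell culture, no cutoff stated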); settings: VEGF-stimulated ADSC/ECFC co-culture, at 10 µM, stronger effect = higher value
[4] = glucagon-like peptide 1 release enhancers, primary assay, NCI-H716 cell line, NPC library (AID 1117341;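 active = compound raises GLP1 secretion from the human gut endocrine cells, with no numeric limit stated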); settings: NCI-H716 cells, at 10 µM, stronger effect = higher value
[5] = HCT116 colon cancer cell growth inhibition, primary screen, CellTiter-Glo luminescence, NPC library (AID 1117342;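 active = compounds that lower survival of HCT116 colon cancer cells in the luminescence readout, no numeric limit stated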); settings: at 20 µM (top of the series)
[6] = CellTiter-Glo luminescent readout of SW480 viability loss, NPC library primary (AID 1117343;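 active = compounds that lower viability of the colon cancer cells in the luminescence readout, with no numeric limit stated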); settings: CellTiter-Glo luminescence; at 20 µM (top of the series)
[7] = decreased DLD-1 cellular survival, CellTiter-Glo luminescent readout, NPC compound collection, primary HTS (AID 1117346;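 active = compounds that lower survival of DLD-1 colon cancer cells in the luminescence readout, no cutoff given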); settings: DLD-1 viability, CellTiter-Glo luminescence; at 20 µM (top of the series)
[8] = modulation of C. elegans fzo-1 (AID 1259413);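 note: fzo-1 mutant C. elegans worms in liquid wells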; settings: C. elegans fzo-1 modulator screen, mean read-out; stronger effect = higher value
[9] = differential killing of epithelial or mesenchymal cells, primary screen, imaging, PC-3E GFP, TEM4-18 mCherry, co-culture (AID 1345086;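 active = compounds killing one labelled cell type while sparing the other, by normalised counts and ratio limits, not self-fluorescent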;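 for all read-outs here: cells exposed to compound for 72 h before imaging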;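 for red/green cell ratio (normalised): normalised mesenchymal count divided by normalised epithelial count so high means epithelial killing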); settings: imaging cell counts, at 1 µM; for red/green cell ratio (normalised): actives lie on both sides, counts scaled to control wells, 1 = unselective
[10] = test system: Aerobactin synthetase IucA (Klebsiella pneumoniae); experiment: IucA aerobactin synthetase inhibitors, biochemical, Tocris library, absorbance (AID 1345561); settings: purified IucA enzyme assay, absorbance (OD) read-out; stronger effect = lower value;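 tested at 8 µM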;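 note: 100% = enzyme without compound and 0% = no enzyme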
[11] = growth inhibition of DIPG glioma cells, dose response, cell-based, SU-DIPG-XVII, MIPE5.0, CellTiter-Glo, qHTS (AID 1347060; cut-off not given, nearly all actives have AC50 up to about 26 µM;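 for AC50: cells exposed to compound for 48 hours before viability readout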); settings: SU-DIPG-XVII viability, CellTiter-Glo ATP luminescence
[12] = growth inhibition of DIPG glioma cells, dose response, cell-based, SU-DIPG-XIII, MIPE4.0, CellTiter-Glo, qHTS (AID 1347061; cut-off not given, nearly all actives have AC50 up to about 37 µM;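 note: cells exposed to compound for 48 hours before readout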); settings: SU-DIPG-XIII viability, CellTiter-Glo ATP luminescence
[13] = growth inhibition of DIPG glioma cells, dose response, cell-based, SU-DIPG-XIII, MIPE5.0, CellTiter-Glo, qHTS (AID 1347064; cut-off not given, nearly all actives have AC50 up to about 23 µM); settings: SU-DIPG-XIII viability, CellTiter-Glo ATP luminescence
[14] = growth inhibition of DIPG glioma cells, dose response, cell-based, SU-DIPG-IV, MIPE4.0, CellTiter-Glo, qHTS (AID 1347063; cut-off not given, nearly all actives have AC50 up to about 30 µM;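 note: compound exposure lasted 48 hours before the viability readout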); settings: SU-DIPG-IV viability, CellTiter-Glo ATP luminescence
[15] = growth inhibition of DIPG glioma cells, dose response, cell-based, JHH-DIPG-1, MIPE4.0, CellTiter-Glo, qHTS (AID 1347062; cut-off not given, nearly all actives have AC50 up to about 27 µM); settings: JHH-DIPG-1 viability, CellTiter-Glo ATP luminescence
[16] = measured here: epithelial PC-3E GFP cell survival
[17] = measured here: mesenchymal TEM4-18 mCherry cell survival

CN1CCC(=C2c3ccccc3C=Cc3ccccc32)CC1
0.91: normalised cell number [9, 16]
active: tube area decrease [3] 43.3% | viability decrease (inhibition) [6] 100% | AC50 [12] 23.5 µM
0.97: normalised cell number [9, 17]
inactive: insulin secretion stimulation [1] 0.2% | viability decrease [2] 48.8% | GLP1 secretion stimulation [4] 11.9% | inhibition of viability [5] 39% | viability decrease (inhibition) [7] 31.8% | mean signal [8] 251 | red/green cell ratio (normalised) [9] 1.06 | remaining activity [10] 104% | outcome [11] | outcome [13]

Cc1cccc(C)c1OCC(C)N (configuration not stated)
inactive: insulin secretion stimulation [1] 4.3% | viability decrease [2] 3.4% | tube area decrease [3] -2% | GLP1 secretion stimulation [4] -4.1% | inhibition of viability [5] 5.27% | viability decrease (inhibition) [6] -7.7% | viability decrease (inhibition) [7] 4.3% | mean signal [8] 227 | red/green cell ratio (normalised) [9] 1.08 | remaining activity [10] 104%
1.22: normalised cell number [9, 17]
1.13: normalised cell number [9, 16]

O=C(NCCO[N+](=O)[O-])c1cccnc1
inactive: insulin secretion stimulation [1] 1.2% | viability decrease [2] -0.2% | tube area decrease [3] -25.1% | GLP1 secretion stimulation [4] -1.4% | inhibition of viability [5] 6% | viability decrease (inhibition) [6] 0.2% | viability decrease (inhibition) [7] -3.2% | mean signal [8] 264 | red/green cell ratio (normalised) [9] 0.94 | remaining activity [10] 106% | outcome [11] | outcome [12] | outcome [14]
1.18: normalised cell number [9, 16]
1.11: normalised cell number [9, 17]

COC(=O)C1=C(C)NC(C)=C(C(=O)OC(C)C)C1c1cccc2nonc12 (configuration not stated)
1.04: normalised cell number [9, 17]
inactive: insulin secretion stimulation [1] -0.7% | viability decrease [2] -4.5% | tube area decrease [3] 13.7% | GLP1 secretion stimulation [4] -2.4% | inhibition of viability [5] 48.4% | viability decrease (inhibition) [6] 20.8% | viability decrease (inhibition) [7] 11.2% | mean signal [8] 273 | red/green cell ratio (normalised) [9] 1.19 | remaining activity [10] 109% | outcome [15] | outcome [14]
0.87: normalised cell number [9, 16]

O=C1CC2(CCCC2)CC(=O)N1CCCCN1CCN(c2ncccn2)CC1
inactive: insulin secretion stimulation [1] -0.8% | viability decrease [2] 20.1% | tube area decrease [3] -1.5% | GLP1 secretion stimulation [4] 1.7% | inhibition of viability [5] 39.4% | viability decrease (inhibition) [6] 20.4% | viability decrease (inhibition) [7] 1.7% | mean signal [8] 228 | red/green cell ratio (normalised) [9] 1.04 | remaining activity [10] 109%
1.05: normalised cell number [9, 16]
1.09: normalised cell number [9, 17]

COc1ccc(C2CNC(=O)C2)cc1OC1CCCC1 (configuration not stated)
1.05: normalised cell number [9, 16]
active: viability decrease (inhibition) [6] 88.4%
inactive: insulin secretion stimulation [1] 0.8% | viability decrease [2] 23.9% | tube area decrease [3] 1.1% | GLP1 secretion stimulation [4] 4.4% | inhibition of viability [5] 13.6% | viability decrease (inhibition) [7] 29.1% | mean signal [8] 251 | red/green cell ratio (normalised) [9] 0.93 | remaining activity [10] 98.4% | outcome [11] | outcome [15] | outcome [14] | outcome [13]
0.97: normalised cell number [9, 17]

OCc1cc(C(O)CNCCCCCCOCCCCc2ccccc2)ccc1O (configuration not stated)
0.97: normalised cell number [9, 17]
inactive: insulin secretion stimulation [1] 0.4% | viability decrease [2] -73.1% | tube area decrease [3] 27.2% | GLP1 secretion stimulation [4] -0.4% | inhibition of viability [5] 44.6% | viability decrease (inhibition) [6] 46.4% | viability decrease (inhibition) [7] 37.8% | mean signal [8] 253 | red/green cell ratio (normalised) [9] 1.18 | remaining activity [10] 115%
0.82: normalised cell number [9, 16]

CC(C)NCC(O)COc1ccc(COCCOC(C)C)cc1 (configuration not stated)
1.05: normalised cell number [9, 16]
inactive: insulin secretion stimulation [1] 1.2% | viability decrease [2] 6.2% | tube area decrease [3] -2.7% | GLP1 secretion stimulation [4] -1.1% | inhibition of viability [5] -3.93% | viability decrease (inhibition) [6] 0% | viability decrease (inhibition) [7] -4.5% | mean signal [8] 229 | red/green cell ratio (normalised) [9] 0.9 | remaining activity [10] 120% | outcome [12] | outcome [15] | outcome [14]
0.94: normalised cell number [9, 17]

NC1CCN(c2nc3c(cc2F)c(=O)c(C(=O)O)cn3-c2ccc(F)cc2F)C1 (configuration not stated)
1.02: normalised cell number [9, 17]
1.14: normalised cell number [9, 16]
inactive: insulin secretion stimulation [1] 3.3% | viability decrease [2] 24.4% | tube area decrease [3] 3.6% | GLP1 secretion stimulation [4] 2.2% | inhibition of viability [5] -9.3% | viability decrease (inhibition) [6] -19.3% | viability decrease (inhibition) [7] -39.1% | mean signal [8] 292 | red/green cell ratio (normalised) [9] 0.9

CC(C)(C(=O)c1cccnc1)c1cccnc1
1.04: normalised cell number [9, 17]
1.21: normalised cell number [9, 16]
inactive: insulin secretion stimulation [1] 0.7% | viability decrease [2] -5.6% | tube area decrease [3] 4.4% | GLP1 secretion stimulation [4] 0.8% | inhibition of viability [5] 0.97% | viability decrease (inhibition) [6] 1.2% | viability decrease (inhibition) [7] -9.4% | mean signal [8] 259 | red/green cell ratio (normalised) [9] 0.85

CCc1c2c(nc3ccc(OC(=O)N4CCC(N5CCCCC5)CC4)cc13)-c1cc3c(c(=O)n1C2)COC(=O)[C@]3(O)CC
active: viability decrease [2] 67.4% | tube area decrease [3] 97.9% | GLP1 secretion stimulation [4] 24% | inhibition of viability [5] 50.8% | AC50 [11] 263 nM | AC50 [14] 4.69 µM
0.34: normalised cell number [9, 17]
inactive: insulin secretion stimulation [1] -1.1% | viability decrease (inhibition) [6] 21.7% | viability decrease (inhibition) [7] 8.7% | mean signal [8] 270 | red/green cell ratio (normalised) [9] 1.07 | remaining activity [10] 108%
0.32: normalised cell number [9, 16]
